We go through one sequence from paper PMC7862700, “An all-to-all approach to the identification of sequence-specific readers for epigenetic DNA modifications on cytosine”.

What all share (experiment): DAPPL (digital affinity profiling via proximity ligation, sequencing); 10 mM Tris-HCl pH 7.5, 50 mM NaCl, 1 mM DTT, 4% glycerol, room temperature, 30 min; GST-TFs on glutathione beads, 16-mer random dsDNA library, 0.1% formaldehyde crosslink after washing; high values mean tight binding
One assay addresses T1, FLI1 (Homo sapiens, UniProt Q01543 1-452).
T1 sequence: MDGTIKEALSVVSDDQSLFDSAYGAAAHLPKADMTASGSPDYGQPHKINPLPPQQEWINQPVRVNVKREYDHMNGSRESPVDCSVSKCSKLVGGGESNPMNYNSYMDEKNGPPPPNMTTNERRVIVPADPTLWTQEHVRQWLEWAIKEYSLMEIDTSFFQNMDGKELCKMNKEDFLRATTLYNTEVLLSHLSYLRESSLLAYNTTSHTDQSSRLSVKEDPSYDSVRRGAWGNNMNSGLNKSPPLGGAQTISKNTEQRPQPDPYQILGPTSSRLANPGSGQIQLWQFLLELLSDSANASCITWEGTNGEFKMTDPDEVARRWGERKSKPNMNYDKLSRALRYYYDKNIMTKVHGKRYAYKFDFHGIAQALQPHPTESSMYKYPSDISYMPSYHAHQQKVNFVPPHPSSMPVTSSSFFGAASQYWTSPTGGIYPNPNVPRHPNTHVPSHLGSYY
To be noted: protein: recombinant; tags: N-terminal GST; dsDNA, one strand shown. In short, it runs like this: (§1)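 Beads coated with glutathione captured GST-fused human transcription factors that had been expressed in yeast, and the factors were then given DNA barcodes and pooled with a tag-only sample. The pools were incubated with 200 nmole of a random double-stranded 16-mer DNA library in Tris/NaCl/DTT/glycerol buffer for 30 min at room temperature, washed, crosslinked with 0.1% formaldehyde and proximity-ligated with BsaI/T4 ligase at 37 °C for 1 h. PCR amplification and Illumina NextSeq500 sequencing came last. Binding signal is each hexamer's read frequency for a factor divided by its frequency for the tag-only sample.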

The next assay has as its target T2, ELK1 (Homo sapiens, UniProt P19419 1-428).
T2 sequence: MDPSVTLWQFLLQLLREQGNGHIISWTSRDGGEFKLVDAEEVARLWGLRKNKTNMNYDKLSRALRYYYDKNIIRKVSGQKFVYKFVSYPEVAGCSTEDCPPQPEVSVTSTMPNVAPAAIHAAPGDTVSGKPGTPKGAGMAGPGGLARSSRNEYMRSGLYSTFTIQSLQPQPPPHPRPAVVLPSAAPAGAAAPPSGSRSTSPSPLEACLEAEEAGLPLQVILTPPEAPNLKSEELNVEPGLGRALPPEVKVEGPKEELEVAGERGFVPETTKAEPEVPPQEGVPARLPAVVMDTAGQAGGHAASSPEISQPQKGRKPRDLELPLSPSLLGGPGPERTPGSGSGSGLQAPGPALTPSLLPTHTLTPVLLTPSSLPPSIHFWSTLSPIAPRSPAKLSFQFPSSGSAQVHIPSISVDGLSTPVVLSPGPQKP
To be noted: protein: recombinant; tags: N-terminal GST; dsDNA, one strand shown. In short, it runs like this: as §1

In another assay the target is T3, GABPA (Homo sapiens, UniProt Q06546 1-454).
T3 sequence: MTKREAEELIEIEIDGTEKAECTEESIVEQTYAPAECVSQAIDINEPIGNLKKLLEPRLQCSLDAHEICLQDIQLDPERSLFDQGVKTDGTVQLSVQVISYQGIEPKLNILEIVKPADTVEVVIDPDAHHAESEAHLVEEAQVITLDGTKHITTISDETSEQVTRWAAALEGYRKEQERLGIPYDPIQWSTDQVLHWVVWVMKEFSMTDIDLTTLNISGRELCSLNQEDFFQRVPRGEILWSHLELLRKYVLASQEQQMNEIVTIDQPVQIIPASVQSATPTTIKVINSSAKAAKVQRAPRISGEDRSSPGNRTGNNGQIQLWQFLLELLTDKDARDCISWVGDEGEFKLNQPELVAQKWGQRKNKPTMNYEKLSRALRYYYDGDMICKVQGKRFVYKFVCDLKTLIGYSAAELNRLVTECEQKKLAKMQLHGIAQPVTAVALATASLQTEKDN
To be noted: protein: recombinant; tags: N-terminal GST; dsDNA, one strand shown. In short, it runs like this:
as §1

The target in another assay is T4, ERG (Homo sapiens, UniProt P11308 1-479).
T4 sequence: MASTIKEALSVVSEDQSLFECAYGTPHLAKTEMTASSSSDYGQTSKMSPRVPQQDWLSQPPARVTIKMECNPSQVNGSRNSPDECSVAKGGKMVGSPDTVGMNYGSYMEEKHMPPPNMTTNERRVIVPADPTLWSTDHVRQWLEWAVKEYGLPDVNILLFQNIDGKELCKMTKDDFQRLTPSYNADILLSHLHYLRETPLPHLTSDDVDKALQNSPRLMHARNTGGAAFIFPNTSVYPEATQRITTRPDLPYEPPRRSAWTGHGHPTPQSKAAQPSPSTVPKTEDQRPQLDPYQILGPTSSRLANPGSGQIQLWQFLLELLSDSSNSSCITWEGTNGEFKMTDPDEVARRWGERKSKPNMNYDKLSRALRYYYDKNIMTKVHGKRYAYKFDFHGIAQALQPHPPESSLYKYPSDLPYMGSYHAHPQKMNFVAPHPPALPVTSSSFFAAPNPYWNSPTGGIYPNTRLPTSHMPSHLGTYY
To be noted: protein: recombinant; tags: N-terminal GST; dsDNA, one strand shown. In a few lines:
as §1

The next assay concerns the target ELF1 (Homo sapiens, UniProt P32519 1-619). To be noted: protein: recombinant; tags: N-terminal GST; dsDNA, one strand shown. In a few lines: as §1
The target of another assay is T5, EHF (Homo sapiens, UniProt Q9NZC4 1-300).
T5 sequence: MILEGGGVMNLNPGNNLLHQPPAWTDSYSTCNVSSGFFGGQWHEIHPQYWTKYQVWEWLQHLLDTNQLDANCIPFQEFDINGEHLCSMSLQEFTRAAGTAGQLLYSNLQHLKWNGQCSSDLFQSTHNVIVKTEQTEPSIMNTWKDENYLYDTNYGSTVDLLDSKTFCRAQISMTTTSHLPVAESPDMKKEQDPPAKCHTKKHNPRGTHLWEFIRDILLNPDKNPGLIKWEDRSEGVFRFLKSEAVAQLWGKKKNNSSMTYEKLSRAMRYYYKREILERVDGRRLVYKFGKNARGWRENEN
To be noted: protein: recombinant; tags: N-terminal GST; dsDNA, one strand shown. In short, it runs like this: as §1

Another assay deals with SPI1 (Homo sapiens, UniProt P17947 1-270). To be noted: protein: recombinant; tags: N-terminal GST; dsDNA, one strand shown. In a few lines: as §1
The target in another assay is SPIB (Homo sapiens, UniProt Q01892 1-262). To be noted: protein: recombinant; tags: N-terminal GST; dsDNA, one strand shown. In short, it runs like this:
as §1

In a further assay the target is T6, ELK3 (Homo sapiens, UniProt P41970 1-407).
T6 sequence: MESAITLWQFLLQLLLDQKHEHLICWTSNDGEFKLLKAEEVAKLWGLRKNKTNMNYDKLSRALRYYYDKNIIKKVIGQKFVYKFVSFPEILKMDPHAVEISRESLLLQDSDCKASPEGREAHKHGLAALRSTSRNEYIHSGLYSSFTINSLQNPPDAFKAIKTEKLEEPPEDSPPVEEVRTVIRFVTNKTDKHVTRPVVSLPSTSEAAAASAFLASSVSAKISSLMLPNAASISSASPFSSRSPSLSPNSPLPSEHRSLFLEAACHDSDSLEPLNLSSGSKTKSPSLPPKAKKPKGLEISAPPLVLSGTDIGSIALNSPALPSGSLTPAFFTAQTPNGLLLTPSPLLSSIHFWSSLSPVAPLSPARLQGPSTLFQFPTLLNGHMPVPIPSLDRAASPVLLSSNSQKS
To be noted: protein: recombinant; tags: N-terminal GST; dsDNA, one strand shown. In short, it runs like this:
as §1

The target of the next assay is T7, FEV (Homo sapiens, UniProt Q99581 1-238).
T7 sequence: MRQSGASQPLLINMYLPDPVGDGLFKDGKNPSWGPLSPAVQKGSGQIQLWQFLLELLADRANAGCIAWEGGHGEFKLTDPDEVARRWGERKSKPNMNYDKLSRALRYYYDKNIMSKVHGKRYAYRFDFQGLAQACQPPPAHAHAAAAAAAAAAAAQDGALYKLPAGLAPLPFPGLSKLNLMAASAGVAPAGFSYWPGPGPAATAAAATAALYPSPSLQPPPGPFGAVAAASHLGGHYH
To be noted: protein: recombinant; tags: N-terminal GST; dsDNA, one strand shown. In a few lines: as §1

A further assay deals with ETV5 (Homo sapiens, UniProt P41161 1-510). To be noted: protein: recombinant; tags: N-terminal GST; dsDNA, one strand shown. In short, it runs like this:
as §1

In another assay the target is HSF1 (Homo sapiens, UniProt Q00613 1-529). To be noted: protein: recombinant; tags: N-terminal GST; chain copies: 3; dsDNA, one strand shown. In a few lines:
as §1

The target in the next assay is T8, SPIC (Homo sapiens, UniProt Q8N5J4 1-248).
T8 sequence: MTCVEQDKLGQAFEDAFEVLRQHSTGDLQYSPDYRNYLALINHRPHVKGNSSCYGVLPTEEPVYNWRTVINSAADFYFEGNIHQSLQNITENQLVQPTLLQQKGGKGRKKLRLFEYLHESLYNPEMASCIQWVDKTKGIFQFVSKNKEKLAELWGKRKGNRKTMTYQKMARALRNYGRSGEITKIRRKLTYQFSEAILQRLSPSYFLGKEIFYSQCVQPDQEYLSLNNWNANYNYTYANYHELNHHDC
To be noted: protein: recombinant; tags: N-terminal GST; dsDNA, one strand shown. In a few lines:
as §1

The next assay has as its target ELF4 (Homo sapiens, UniProt Q99607 1-663). To be noted: protein: recombinant; tags: N-terminal GST; dsDNA, one strand shown. In short, it runs like this:
as §1

The target of a further assay is T9, ELK4 (Homo sapiens, UniProt P28324-2 1-405).
T9 sequence: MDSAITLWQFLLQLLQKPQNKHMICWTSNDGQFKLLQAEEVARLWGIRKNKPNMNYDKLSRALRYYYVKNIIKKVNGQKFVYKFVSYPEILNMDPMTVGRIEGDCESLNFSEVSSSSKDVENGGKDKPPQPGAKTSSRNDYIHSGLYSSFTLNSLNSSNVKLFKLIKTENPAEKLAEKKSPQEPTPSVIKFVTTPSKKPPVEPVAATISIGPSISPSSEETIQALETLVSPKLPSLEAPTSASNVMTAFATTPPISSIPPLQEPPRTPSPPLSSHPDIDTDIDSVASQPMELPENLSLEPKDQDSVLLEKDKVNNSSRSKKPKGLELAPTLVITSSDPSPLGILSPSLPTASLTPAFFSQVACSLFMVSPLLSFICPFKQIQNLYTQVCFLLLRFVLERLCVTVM
To be noted: protein: recombinant; tags: N-terminal GST; dsDNA, one strand shown. In a few lines: as §1

The target in the next assay is T10, ETV2 (Homo sapiens, UniProt O00321 1-342).
T10 sequence: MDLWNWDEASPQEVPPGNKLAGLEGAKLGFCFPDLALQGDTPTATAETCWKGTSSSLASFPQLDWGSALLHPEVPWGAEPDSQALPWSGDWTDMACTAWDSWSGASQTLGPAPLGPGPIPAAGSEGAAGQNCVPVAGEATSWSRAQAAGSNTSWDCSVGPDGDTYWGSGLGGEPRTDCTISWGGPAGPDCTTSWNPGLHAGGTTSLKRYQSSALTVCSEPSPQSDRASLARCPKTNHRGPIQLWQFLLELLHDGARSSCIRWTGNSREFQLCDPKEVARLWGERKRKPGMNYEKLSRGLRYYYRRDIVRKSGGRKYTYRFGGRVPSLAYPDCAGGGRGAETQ
To be noted: protein: recombinant; tags: N-terminal GST; dsDNA, one strand shown. In a few lines:
as §1

In the next assay the target is T11, ELF3 (Homo sapiens, UniProt P78545 1-371).
T11 sequence: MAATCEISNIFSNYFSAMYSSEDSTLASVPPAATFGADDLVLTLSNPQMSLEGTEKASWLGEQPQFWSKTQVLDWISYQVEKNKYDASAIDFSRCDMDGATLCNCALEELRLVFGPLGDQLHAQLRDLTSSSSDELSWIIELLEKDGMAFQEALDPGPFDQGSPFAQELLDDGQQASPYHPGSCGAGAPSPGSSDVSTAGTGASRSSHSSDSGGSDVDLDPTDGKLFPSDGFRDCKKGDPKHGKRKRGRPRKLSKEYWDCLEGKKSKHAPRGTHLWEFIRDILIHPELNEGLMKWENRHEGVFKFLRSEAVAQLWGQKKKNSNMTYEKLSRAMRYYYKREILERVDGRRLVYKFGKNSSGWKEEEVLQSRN
To be noted: protein: recombinant; tags: N-terminal GST; dsDNA, one strand shown. In short, it runs like this:
as §1

The next assay has as its target CRX (Homo sapiens, UniProt O43186 1-299). To be noted: protein: recombinant; tags: N-terminal GST; dsDNA, one strand shown. In short, it runs like this:
as §1

The next assay concerns the target ETV1 (Homo sapiens, UniProt P50549 1-477). To be noted: protein: recombinant; tags: N-terminal GST; dsDNA, one strand shown. In short, it runs like this: as §1

Sequence of CRX (O43186 whole entry): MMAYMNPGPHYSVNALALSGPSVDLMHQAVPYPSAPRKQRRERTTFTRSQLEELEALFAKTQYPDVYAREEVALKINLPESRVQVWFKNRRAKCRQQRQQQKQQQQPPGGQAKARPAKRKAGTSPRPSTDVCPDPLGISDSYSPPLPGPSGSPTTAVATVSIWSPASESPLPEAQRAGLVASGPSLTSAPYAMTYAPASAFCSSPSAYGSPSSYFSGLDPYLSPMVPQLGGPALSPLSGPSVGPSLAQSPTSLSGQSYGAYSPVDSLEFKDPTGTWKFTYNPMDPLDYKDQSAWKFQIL
Sequence of ETV5 (P41161 whole entry): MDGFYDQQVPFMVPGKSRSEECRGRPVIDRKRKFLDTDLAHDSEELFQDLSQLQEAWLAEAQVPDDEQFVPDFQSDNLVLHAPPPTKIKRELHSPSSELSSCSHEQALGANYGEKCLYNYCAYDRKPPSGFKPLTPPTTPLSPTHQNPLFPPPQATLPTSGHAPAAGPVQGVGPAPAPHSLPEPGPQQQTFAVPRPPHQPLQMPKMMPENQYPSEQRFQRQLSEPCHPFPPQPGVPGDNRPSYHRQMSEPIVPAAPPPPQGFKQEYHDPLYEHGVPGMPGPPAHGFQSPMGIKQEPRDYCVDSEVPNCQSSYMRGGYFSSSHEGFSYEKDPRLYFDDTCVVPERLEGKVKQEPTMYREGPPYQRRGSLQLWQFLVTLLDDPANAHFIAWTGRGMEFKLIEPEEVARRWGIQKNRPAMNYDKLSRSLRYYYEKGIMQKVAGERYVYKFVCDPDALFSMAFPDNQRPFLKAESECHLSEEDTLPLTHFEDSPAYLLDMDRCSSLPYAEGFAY
Sequence of HSF1 (Q00613 whole entry): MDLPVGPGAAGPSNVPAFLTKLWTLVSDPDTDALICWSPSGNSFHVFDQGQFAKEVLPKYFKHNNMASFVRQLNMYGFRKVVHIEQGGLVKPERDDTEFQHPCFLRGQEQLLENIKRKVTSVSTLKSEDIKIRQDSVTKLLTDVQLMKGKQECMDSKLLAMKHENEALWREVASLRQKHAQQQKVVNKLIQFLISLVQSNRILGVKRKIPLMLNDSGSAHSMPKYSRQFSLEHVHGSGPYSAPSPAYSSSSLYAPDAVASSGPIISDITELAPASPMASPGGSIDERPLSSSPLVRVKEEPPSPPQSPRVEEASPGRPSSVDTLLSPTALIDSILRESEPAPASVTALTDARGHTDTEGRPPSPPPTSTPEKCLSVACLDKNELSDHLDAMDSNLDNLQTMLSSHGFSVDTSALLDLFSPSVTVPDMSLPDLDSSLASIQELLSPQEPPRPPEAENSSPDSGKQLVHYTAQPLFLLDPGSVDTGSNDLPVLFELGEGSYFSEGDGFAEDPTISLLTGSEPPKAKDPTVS
Sequence of ETV1 (P50549 whole entry): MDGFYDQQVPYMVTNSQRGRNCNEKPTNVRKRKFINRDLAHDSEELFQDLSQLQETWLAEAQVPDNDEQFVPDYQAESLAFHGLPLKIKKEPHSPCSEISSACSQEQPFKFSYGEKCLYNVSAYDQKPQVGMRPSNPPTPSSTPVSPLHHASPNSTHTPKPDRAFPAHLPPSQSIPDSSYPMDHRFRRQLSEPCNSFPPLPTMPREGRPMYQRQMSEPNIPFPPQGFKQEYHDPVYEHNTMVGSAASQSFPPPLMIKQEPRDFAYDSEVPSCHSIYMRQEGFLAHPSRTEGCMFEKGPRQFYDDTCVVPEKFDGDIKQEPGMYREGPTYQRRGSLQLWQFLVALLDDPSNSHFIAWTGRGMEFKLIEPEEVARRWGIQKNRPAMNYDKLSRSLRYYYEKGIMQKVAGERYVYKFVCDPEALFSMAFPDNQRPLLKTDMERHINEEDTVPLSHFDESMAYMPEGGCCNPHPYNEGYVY
Sequence of SPIB (Q01892 whole entry): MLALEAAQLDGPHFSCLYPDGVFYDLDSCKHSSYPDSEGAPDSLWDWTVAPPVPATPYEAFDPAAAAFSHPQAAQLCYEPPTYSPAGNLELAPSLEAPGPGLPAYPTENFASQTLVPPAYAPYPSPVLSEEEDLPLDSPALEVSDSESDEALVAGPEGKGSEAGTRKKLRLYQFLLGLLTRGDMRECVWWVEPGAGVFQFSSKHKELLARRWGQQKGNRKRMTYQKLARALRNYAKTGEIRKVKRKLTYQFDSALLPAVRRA
Sequence of ELF1 (P32519 whole entry): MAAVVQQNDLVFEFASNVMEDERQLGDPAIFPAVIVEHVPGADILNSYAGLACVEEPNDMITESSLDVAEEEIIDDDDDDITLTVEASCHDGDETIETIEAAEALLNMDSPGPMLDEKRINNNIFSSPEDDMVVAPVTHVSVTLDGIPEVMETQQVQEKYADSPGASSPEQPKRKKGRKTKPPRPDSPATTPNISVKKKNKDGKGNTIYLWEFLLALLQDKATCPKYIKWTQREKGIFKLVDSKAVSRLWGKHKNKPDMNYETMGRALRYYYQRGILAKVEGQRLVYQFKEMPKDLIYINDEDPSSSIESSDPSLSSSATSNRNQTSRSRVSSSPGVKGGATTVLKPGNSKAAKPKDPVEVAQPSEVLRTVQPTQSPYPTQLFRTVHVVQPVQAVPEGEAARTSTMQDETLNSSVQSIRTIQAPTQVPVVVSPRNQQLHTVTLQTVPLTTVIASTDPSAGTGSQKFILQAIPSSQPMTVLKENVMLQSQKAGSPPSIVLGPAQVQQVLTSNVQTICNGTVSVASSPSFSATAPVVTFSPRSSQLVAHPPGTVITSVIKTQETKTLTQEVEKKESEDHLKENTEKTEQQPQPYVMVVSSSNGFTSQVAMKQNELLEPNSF
Sequence of ELF4 (Q99607 whole entry): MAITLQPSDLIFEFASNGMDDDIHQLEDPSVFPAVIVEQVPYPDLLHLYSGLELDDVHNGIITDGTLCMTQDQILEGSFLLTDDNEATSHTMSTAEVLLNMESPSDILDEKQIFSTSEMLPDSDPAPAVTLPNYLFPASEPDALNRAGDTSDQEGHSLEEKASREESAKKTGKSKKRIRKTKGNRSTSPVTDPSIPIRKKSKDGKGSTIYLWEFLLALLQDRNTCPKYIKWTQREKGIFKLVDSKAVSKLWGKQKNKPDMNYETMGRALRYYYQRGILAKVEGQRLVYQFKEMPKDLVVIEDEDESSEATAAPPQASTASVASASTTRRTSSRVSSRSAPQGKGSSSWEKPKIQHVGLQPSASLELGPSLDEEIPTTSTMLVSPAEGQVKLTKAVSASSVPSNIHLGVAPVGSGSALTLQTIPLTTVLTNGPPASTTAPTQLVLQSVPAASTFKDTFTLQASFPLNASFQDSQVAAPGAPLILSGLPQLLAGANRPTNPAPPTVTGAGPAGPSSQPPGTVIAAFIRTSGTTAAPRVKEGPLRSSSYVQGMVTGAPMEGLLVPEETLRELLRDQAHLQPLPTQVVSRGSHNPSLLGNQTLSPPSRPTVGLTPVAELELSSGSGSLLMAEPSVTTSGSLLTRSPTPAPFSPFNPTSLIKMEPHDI

As for TTTGGG, the binding signal in the assay with FLI1 is 1.27 fold enrichment (6-mer frequency, TF over GST control); with ELK1, 1.34 fold enrichment (6-mer frequency, TF over GST control); with GABPA, 1.37 fold enrichment (6-mer frequency, TF over GST control); with ERG it was 1.25 fold enrichment (6-mer frequency, TF over GST control); with ELF1, 1.25 fold enrichment (6-mer frequency, TF over GST control); with EHF it was 1.28 fold enrichment (6-mer frequency, TF over GST control). For the same sequence, the binding signal with SPI1 is 1.4 fold enrichment (6-mer frequency, TF over GST control); in the assay with SPIB, 1.18 fold enrichment (6-mer frequency, TF over GST control); with ELK3, 1.29 fold enrichment (6-mer frequency, TF over GST control); in the assay with FEV it was 1.31 fold enrichment (6-mer frequency, TF over GST control); with ETV5 it was 1.39 fold enrichment (6-mer frequency, TF over GST control); in the assay with HSF1, 1.36 fold enrichment (6-mer frequency, TF over GST control). Moreover, the binding signal was 1.16 fold enrichment (6-mer frequency, TF over GST control) with SPIC; 1.41 fold enrichment (6-mer frequency, TF over GST control) with ELF4; 1.41 fold enrichment (6-mer frequency, TF over GST control) with ELK4; 1.42 fold enrichment (6-mer frequency, TF over GST control) with ETV2; 1.7 fold enrichment (6-mer frequency, TF over GST control) with ELF3; 1.57 fold enrichment (6-mer frequency, TF over GST control) in the assay with CRX. Also, in the assay with ETV1, the binding signal was 1.43 fold enrichment (6-mer frequency, TF over GST control).
